According to PubChem BioAssay (NCATS):
Inconclusive results are not listed. More than one record can exist for a structure, and the calls need not agree. Calls of active or inactive are those of the source. Unless noted, calls follow the shape of the dose curve; as a rule, active = well fitted curve in the direction sought with a large enough effect; inconclusive = small, poorly fitted or top-dose-only effect, or another doubt; inactive = no such curve, though single readings can be large; an effect the other way counts as inactive or inconclusive.

How the values were obtained:
[1] = molecular target: ATP-dependent 6-phosphofructokinase (Trypanosoma brucei brucei) (UniProt O15648); test: qHTS Assay to Find Inhibitors of T. brucei phosphofructokinase: hit validation (AID 492961); also: potency is read from the fitted curve at half-maximal effect
Sequence of ATP-dependent 6-phosphofructokinase (Trypanosoma brucei brucei) (O15648 whole entry, looked up): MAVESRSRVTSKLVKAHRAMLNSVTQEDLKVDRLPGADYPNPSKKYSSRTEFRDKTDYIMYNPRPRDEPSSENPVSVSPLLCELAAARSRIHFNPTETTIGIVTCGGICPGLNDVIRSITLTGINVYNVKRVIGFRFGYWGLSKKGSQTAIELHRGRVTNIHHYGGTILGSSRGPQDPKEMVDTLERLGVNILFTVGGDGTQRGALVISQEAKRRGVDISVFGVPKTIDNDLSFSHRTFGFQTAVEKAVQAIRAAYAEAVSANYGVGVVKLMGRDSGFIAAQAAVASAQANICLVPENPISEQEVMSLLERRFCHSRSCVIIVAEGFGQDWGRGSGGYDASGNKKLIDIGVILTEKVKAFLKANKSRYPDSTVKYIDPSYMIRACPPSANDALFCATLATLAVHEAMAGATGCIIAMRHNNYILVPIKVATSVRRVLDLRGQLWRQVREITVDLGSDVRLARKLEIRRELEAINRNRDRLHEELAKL
Procedure, shortened: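 ADP-Glo luminescence read-out of ADP formed by 1.25 nM PFK from 0.1 mM ATP and 0.5 mM F6P (TEA pH 8.0, 45 min, RT). Compounds titrated; activity normalized to no-enzyme and full-enzyme controls.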

[2] = Quantitative high throughput screen for delayed death inhibitors of the malarial parasite plastid, 48 hour incubation (AID 488752); also: % is scaled to controls: 0 for no effect and ±100 for the full control effect; nearly all actives have a fitted effect of over 65% in size
Procedure, shortened: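 Cultures: infected erythrocytes at final 2% hematocrit and 0.1% parasitemia in Albumax-supplemented RPMI. Parasites express integrated firefly luciferase. Incubation with compound lasts 48 h before luminescent detection of remaining reporter activity.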

[3] = molecular target: Flap endonuclease 1 (Homo sapiens) (UniProt P39748); test: qHTS Validation Assay for the Inhibitors of Human Flap endonuclease 1 (FEN1) (AID 488816); also: % is scaled to controls: 0 for no effect and ±100 for the full control effect
Sequence of Flap endonuclease 1 (Homo sapiens) (P39748 whole entry, looked up): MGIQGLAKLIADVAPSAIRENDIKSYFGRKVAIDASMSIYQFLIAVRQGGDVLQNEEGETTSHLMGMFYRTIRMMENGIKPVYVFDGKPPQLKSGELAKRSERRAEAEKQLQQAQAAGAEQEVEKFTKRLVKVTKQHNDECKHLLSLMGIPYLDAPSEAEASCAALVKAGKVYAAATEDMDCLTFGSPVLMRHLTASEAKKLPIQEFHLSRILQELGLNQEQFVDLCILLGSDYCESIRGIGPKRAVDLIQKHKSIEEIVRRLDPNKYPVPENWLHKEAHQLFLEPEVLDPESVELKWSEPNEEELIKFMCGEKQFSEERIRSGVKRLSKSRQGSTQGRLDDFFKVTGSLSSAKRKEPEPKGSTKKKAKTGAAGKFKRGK
Procedure, shortened: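 qHTS format: compounds and 10 nM FEN1 incubated 15 min at room temperature before adding 50 nM substrate. Cleavage followed by reads at 0 and 15 min; normalized data fitted to a four-parameter Hill curve.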

[4] = molecular target: M-phase phosphoprotein 8 (Homo sapiens) (UniProt Q99549); test: qHTS Validation Assay for Inhibitors for MPP8 Chromodomain Interactions with Methylated Histone Tails (AID 488949); also: nearly all actives have a fitted effect of over 55% in size; also: potency is read from the fitted curve at half-maximal effect
Sequence of M-phase phosphoprotein 8 (Homo sapiens) (Q99549 whole entry, looked up): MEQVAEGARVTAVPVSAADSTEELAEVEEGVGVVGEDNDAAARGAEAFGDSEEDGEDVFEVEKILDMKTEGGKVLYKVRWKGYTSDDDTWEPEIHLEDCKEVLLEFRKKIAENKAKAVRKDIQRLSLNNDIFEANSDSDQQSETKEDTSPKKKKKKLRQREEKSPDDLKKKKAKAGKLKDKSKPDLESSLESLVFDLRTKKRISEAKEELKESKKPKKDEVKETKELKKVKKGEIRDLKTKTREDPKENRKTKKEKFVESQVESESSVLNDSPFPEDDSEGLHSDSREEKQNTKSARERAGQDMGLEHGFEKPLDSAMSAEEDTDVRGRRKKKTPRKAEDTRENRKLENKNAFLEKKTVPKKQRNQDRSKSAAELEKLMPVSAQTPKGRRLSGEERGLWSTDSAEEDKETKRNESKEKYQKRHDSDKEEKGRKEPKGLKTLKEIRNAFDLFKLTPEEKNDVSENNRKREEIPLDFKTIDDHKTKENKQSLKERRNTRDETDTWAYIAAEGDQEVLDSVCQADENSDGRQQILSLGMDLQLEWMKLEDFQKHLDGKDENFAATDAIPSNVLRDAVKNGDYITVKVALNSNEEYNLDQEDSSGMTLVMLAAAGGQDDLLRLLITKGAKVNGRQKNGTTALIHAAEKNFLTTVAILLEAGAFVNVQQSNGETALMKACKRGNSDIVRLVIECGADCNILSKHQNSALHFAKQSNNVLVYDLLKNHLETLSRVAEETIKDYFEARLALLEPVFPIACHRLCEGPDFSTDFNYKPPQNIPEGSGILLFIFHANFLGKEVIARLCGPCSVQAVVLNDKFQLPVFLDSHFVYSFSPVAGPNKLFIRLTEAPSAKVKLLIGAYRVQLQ
Procedure, shortened: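 AlphaScreen read-out: streptavidin donor and nickel chelate acceptor beads (final 10 ug/mL), 30 min in the dark at RT. Complex of 50 nM MPP8 and 50 nM b-H3(1-18)K9me3 peptide had been exposed to compounds for 30 min beforehand.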

[5] = molecular target: Transient receptor potential cation channel subfamily V member 1 (Homo sapiens) (UniProt Q8NER1); test: HTS Assay for Compounds that Act as Enhancers of the Vanilloid Receptor 1 (AID 488979); also: 0% is about no effect
Procedure, shortened: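 Calcium influx kinetics via Fluo-8 (480/520 nm) in TRPV1-expressing cells, 2000/well cultured overnight at 35.5C. Compound-alone read 3 min (agonist phase), followed by EC20 capsaicin challenge for 2 min (enhancer phase).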

[6] = molecular target: Beta-2 adrenergic receptor (Homo sapiens) (UniProt P07550); test: qHTS validation assay of beta-arrestin-biased ligands of beta2-adrenergic receptor (AID 485366); also: 0% is about no effect
Sequence of Beta-2 adrenergic receptor (Homo sapiens) (P07550 whole entry, looked up): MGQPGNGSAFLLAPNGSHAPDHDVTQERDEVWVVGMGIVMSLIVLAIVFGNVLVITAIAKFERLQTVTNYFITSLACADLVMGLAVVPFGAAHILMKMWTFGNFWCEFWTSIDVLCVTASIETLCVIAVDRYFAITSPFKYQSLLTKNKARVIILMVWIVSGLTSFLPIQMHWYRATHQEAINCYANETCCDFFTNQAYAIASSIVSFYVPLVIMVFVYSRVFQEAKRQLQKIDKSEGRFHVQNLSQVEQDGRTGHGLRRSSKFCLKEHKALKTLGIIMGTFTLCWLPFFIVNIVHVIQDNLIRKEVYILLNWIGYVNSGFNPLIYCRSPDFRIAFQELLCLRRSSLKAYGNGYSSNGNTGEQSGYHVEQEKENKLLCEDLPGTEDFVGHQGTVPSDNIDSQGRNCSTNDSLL
Procedure, shortened: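 Compound series up to 46 microM applied to beta2-AR/beta-arrestin Tango cells, 18 hr, 37 degrees C, 5% CO2. Read-out: tTA-driven luciferase luminescence, converted to %Activity; concentration-response curves assigned curve classes.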

[7] = molecular target: Thioredoxin reductase 1, cytoplasmic (Rattus norvegicus) (UniProt O89049); test: qHTS Assay for Substrates of Mammalian Selenoprotein Thioredoxin Reductase 1 (TrxR1) (AID 488772);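 also: series mostly up to about 57 µM; 0% is about no effect; a drop in NADPH fluorescence below the no-compound background marks a TrxR1 substrate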
Sequence of Thioredoxin reductase 1, cytoplasmic (Rattus norvegicus) (O89049 whole entry, looked up): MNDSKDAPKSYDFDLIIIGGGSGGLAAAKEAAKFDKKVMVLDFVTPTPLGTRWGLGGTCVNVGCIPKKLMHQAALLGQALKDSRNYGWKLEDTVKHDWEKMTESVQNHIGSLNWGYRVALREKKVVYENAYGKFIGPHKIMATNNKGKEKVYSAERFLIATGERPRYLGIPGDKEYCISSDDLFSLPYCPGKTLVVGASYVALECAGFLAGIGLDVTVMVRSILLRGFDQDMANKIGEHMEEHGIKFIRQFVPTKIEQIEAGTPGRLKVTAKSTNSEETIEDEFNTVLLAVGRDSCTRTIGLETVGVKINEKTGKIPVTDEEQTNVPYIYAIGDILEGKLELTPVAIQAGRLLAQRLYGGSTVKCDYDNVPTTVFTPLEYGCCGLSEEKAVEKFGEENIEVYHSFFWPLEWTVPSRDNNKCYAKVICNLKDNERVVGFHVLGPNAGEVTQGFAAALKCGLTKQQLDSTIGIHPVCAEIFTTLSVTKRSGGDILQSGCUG
Procedure, shortened: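 In this dual-purpose format, potential substrates are identified from the first fluorescence read after selenite addition, not from the 8-minute delta. Rat enzyme is preincubated with NADPH and then with compound at ~22 deg C.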

[8] = molecular target: Thioredoxin reductase 1, cytoplasmic (Rattus norvegicus) (UniProt O89049); test: qHTS Assay for Inhibitors of Mammalian Selenoprotein Thioredoxin Reductase 1 (TrxR1) (AID 488773); conditions: Potency: inhibition;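 also: drop in NADPH fluorescence over an 8 min run after selenite addition; series mostly up to about 57 µM; % is scaled to controls: 0 for no effect and ±100 for the full control effect; nearly all actives have a fitted effect of over 40% in size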
Procedure, shortened: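 Inhibition is scored from the loss of NADPH fluorescence between first and last reads of an 8-min kinetic run. Selenite (400 uM) was the substrate, added after 15 min compound preincubation at room temperature.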

[9] = molecular target: Methanococcus maripaludis chaperonin (MmCpn) (UniProt Q6LX38); test: High-Throughput Screening for Modulators of Cytosolic Chaperonin Activity: MmCpn Primary Screen (AID 488978);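 also: 50 nM MmCpn enzyme hydrolysing 30 µM ATP at 37 °C; 0% is about no effect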
Sequence of Methanococcus maripaludis chaperonin (MmCpn) (Q6LX38 1-543): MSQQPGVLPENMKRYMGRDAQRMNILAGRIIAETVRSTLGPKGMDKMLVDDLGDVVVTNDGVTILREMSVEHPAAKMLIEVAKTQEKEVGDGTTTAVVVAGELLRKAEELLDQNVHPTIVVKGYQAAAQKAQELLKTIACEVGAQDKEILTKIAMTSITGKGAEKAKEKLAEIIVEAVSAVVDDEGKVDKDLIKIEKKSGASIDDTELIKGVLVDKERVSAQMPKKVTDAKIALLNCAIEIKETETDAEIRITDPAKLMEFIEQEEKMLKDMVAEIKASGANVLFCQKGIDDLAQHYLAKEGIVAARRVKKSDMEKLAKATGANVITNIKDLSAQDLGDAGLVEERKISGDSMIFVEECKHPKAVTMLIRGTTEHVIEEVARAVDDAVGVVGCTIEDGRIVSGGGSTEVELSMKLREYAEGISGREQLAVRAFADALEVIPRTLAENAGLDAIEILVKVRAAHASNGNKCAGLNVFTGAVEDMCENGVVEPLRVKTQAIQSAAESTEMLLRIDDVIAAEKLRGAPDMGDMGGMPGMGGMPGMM
Procedure, shortened: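 ADP formation read by HTRF Transcreener, 665/590 nm emission after 320 nm excitation. Enzyme: archaeal chaperonin at 50 nM final; substrate ATP 30 uM final; 10 min, 37C, after 5 min compound preincubation at RT.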

[10] = molecular target: Thyrotropin receptor (Homo sapiens) (UniProt P16473); test: qHTS Assay for Antagonists of the Thyroid Stimulating Hormone Receptor (AID 488980); also: series mostly up to about 58 µM; 0% is about no effect
Sequence of Thyrotropin receptor (Homo sapiens) (P16473 whole entry, looked up): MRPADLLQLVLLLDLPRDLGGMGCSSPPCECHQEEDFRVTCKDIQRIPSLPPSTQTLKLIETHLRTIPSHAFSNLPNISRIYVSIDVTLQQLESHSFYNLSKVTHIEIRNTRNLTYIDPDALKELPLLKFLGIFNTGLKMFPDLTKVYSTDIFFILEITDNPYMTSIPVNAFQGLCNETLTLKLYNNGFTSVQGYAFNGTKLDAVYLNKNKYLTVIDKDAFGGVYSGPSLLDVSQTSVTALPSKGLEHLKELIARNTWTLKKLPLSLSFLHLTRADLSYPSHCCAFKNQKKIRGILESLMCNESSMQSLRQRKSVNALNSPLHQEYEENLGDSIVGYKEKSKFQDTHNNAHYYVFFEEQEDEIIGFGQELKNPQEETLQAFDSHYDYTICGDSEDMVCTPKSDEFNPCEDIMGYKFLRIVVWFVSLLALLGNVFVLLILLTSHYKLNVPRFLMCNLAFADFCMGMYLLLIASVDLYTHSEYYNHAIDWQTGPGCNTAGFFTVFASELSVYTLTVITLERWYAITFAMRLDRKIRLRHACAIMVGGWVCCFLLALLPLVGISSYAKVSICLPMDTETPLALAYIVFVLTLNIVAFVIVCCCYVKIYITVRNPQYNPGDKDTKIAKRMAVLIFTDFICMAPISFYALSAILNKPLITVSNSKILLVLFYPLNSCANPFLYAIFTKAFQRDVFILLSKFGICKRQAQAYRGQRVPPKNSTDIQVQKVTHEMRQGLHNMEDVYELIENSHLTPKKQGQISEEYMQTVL
Procedure, shortened: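 TSHR-HEK293 cells; 70 uM RO 20-1724 PDE inhibitor; compound + EC80 TSH (4 nM final); anti-cAMP cryptate antibody/cAMP-d2 in lysis buffer, 30 min RT; HTRF 665/620 nm read.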

[11] = molecular target: D(1A) dopamine receptor (Homo sapiens) (UniProt P21728); test: HTS Assay for Allosteric Agonists of the Human D1 Dopamine Receptor: Primary Screen for Agonists (AID 488981); also: 0% is about no effect
Sequence of D(1A) dopamine receptor (Homo sapiens) (P21728 whole entry, looked up): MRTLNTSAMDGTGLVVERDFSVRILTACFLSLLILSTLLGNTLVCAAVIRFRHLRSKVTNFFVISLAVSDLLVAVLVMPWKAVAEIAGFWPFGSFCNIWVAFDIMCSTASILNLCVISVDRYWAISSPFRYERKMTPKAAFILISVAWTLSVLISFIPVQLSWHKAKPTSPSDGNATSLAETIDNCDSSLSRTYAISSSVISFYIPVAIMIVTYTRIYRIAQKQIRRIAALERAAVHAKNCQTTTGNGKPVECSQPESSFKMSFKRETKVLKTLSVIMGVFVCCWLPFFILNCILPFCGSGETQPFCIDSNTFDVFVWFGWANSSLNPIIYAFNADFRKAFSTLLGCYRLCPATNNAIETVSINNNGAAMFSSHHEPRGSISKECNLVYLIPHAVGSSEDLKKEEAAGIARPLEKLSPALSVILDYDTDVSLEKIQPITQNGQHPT
Procedure, shortened: (§1)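 Calcium flux in an inducible, force-coupled HEK293 Trex D1 line (overnight at 30 C): agonist mode is the 180 s kinetic read after compound; potentiator mode is the following 180 s read after dopamine at EC20.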

[12] = molecular target: D(1A) dopamine receptor (Homo sapiens) (UniProt P21728); test: HTS Assay for Allosteric Agonists of the Human D1 Dopamine Receptor: Primary Screen for Potentiators (AID 488982); also: 0% is about no effect
Procedure, shortened: as §1

[13] = molecular target: D(1A) dopamine receptor (Homo sapiens) (UniProt P21728); test: HTS Assay for Allosteric Agonists of the Human D1 Dopamine Receptor: Primary Screen for Antagonists (AID 488983);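 also: calcium flux response to an EC80 dopamine challenge measured with no-wash dye; % is scaled to controls: 0 for no effect and ±100 for the full control effect; nearly all actives have a fitted effect of over 65% in size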
Procedure, shortened: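 In this primary screen, compounds are applied to calcium-dye-loaded HEK293 T-REx cells with force-coupled D1 expression induced overnight at 30 C. An EC80 of dopamine follows the 180 s compound phase, and calcium is monitored for a further 180 s.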

[14] = Validation screen for small molecules that induce genotoxicity in human embryonic kidney (HEK293T) cells expressing luciferase-tagged ELG1 (AID 493106); also: 0% is about no effect
Procedure, shortened: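 In this validation screen, increased ELG1-luciferase signal flags compounds causing genetic stress. HEK293T reporter cells are treated 16 hr (37 °C, 5% CO2), developed with ONE-Glo for 30 min at room temperature, and imaged on a CCD-based reader.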

[15] = molecular target: ATPase family AAA domain-containing protein 5 (Homo sapiens) (UniProt Q96QE3); test: Validation screen for small molecules that inhibit ELG1-dependent DNA repair in human embryonic kidney (HEK293T) cells expressing luciferase-tagged ELG1 (AID 493107);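 also: cells co-treated with the DNA-damaging agent 5-fluorouridine alongside compound; series mostly up to about 46 µM; % is scaled to controls: 0 for no effect and ±100 for the full control effect; inhibitors lower the ELG1-luciferase luminescence signal; nearly all actives have a fitted effect of over 70% in size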
Procedure, shortened: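 Compounds reducing 5-fluorouridine-driven ELG1-luciferase signal in HEK293T cells were scored; exposure lasted 16 hr at 37 °C with luminescence detected via ONE-Glo.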

[16] = molecular target: Thyrotropin-releasing hormone receptor (Homo sapiens) (UniProt P34981); test: qHTS for Small Molecule Agonists and Allosteric Enhancers of Human TRH Receptor: Validation Screen for Agonists (AID 493127;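 active = calcium activation more than 3 SD above the typical response in the agonist read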;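 also: intracellular calcium rise by fluo-8 fluorescence before TRH EC20 addition; 0% is about no effect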); conditions: TRH receptor agonist cell assay; at 2 µM; stronger effect = higher value
Sequence of Thyrotropin-releasing hormone receptor (Homo sapiens) (P34981 whole entry, looked up): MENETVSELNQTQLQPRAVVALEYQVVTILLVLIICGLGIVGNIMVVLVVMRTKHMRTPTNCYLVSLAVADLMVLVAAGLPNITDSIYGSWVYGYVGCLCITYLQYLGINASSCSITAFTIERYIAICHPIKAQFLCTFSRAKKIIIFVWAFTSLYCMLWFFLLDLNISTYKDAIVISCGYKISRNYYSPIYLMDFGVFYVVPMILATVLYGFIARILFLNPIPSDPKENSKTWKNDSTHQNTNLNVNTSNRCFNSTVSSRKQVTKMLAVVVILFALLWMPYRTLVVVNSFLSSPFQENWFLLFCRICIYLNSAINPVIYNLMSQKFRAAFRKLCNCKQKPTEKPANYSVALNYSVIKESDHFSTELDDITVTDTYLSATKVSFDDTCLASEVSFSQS
Procedure, shortened: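 Kinetic fluorescence assay of agonist-induced calcium release: overnight-plated TRHR cells, room-temperature fluo-8 loading, baseline then compound addition with per-second reads.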

[17] = Nrf2 qHTS screen for inhibitors: Validation (AID 493153; active = well fitted inhibition curve with a large enough effect in the main read-out, with a control signal flat, not every such curve was filed as active); conditions: viability change: measured here: cytotoxicity max response
Procedure, shortened: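 In this counterscreened reporter format, each well gives two signals: CellTiter-Fluor fluorescence for cytotoxicity and ARE-luciferase luminescence for Nrf2 function. A549 ARE_Fluc cells in 5% FBS OPTI-MEM were exposed to compound titrations for 18-24 h.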

[18] = molecular target: Tyrosyl-DNA phosphodiesterase 1 (Homo sapiens) (UniProt Q9NUW8); test: Confirmation Assay for Inhibitors of Tyrosyl-DNA Phosphodiesterase (TDP1) (AID 489007); conditions: recombinant human TDP1 enzymatic activity, dose-response; also: potency is read from the fitted curve at half-maximal effect; nearly all actives have a fitted effect of over 40% in size
Procedure, shortened: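 Loss of AlphaScreen signal reports Tdp1 cleavage of a dual-labelled DNA substrate. Conditions: 1 nM E. coli-derived enzyme, 15 nM substrate, 15 min compound preincubation, 5 min reaction, 10 min bead incubation, all at room temperature.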

[19] = molecular target: Chromobox protein homolog 1 (Homo sapiens) (UniProt P83916); test: qHTS Validation Assay for Inhibitors of HP1-beta Chromodomain Interactions with Methylated Histone Tails (AID 488953); also: nearly all actives have a fitted effect of over 50% in size; also: potency is read from the fitted curve at half-maximal effect
Sequence of Chromobox protein homolog 1 (Homo sapiens) (P83916 whole entry, looked up): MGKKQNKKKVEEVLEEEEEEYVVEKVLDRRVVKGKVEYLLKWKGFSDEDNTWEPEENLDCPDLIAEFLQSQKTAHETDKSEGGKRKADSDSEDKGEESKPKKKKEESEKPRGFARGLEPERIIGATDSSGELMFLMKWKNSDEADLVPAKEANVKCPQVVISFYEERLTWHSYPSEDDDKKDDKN
Procedure, shortened: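 Compounds pinned into a preassembled complex of HP1-beta and trimethyl-K9 histone H3(1-18) biotin peptide (50 nM each; PBS pH 7.4, 0.01% Tween-20). After 30 min, bead-based AlphaScreen detection followed.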

[20] = Quantitative high throughput screen for delayed death inhibitors of the malarial parasite plastid, 96 hour incubation (AID 488745); also: series mostly up to about 29 µM; % is scaled to controls: 0 for no effect and ±100 for the full control effect; nearly all actives have a fitted effect of over 70% in size
Procedure, shortened: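 Two-generation (96 h) exposure of luciferase-reporter P. falciparum in erythrocytes, 2% hematocrit, 0.1% parasitemia final, 37 C, 5% CO2, RPMI 1640 with 0.5% Albumax. Growth inhibition scored by reduced luminescence.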

NC1=NC(=O)N2CC12 (stereo unspecified)
inactive: Potency [1]

Cc1cc(O)ccc1Cl
inactive: Potency [1]

C[N+](C)(C)CC(=O)O
inactive: Potency [2] | Potency [3] | Potency [4] | outcome [5]

CNCCc1c[nH]c2ccc(O)cc12
inactive: outcome [6] | Potency [2] | outcome [7] | Potency [8] | Potency [3] | Potency [4] | outcome [9] | outcome [5] | outcome [10] | Potency [11] | outcome [12] | Potency [13] | outcome [14] | Potency [15] | activation [16] 1.06% | outcome [17]
1.11%: viability change [17]

CC(=O)[O][Hg][c]1ccccc1
active: Potency [18] 10 µM | Potency [1] 7.94 µM

Clc1ccc(C(c2ccc(Cl)cc2)n2cc[n+](CC(OCc3ccc(Cl)cc3Cl)c3ccc(Cl)cc3Cl)c2)cc1 (stereo unspecified)
inactive: Potency [3] | outcome [5] | outcome [10] | outcome [14] | activation [16] -4.62%
35.5 µM (active) and inactive: Potency [4]
active: Potency [19] 50.1 µM

CCCN(CCC)C1CCc2ccc(O)cc2C1 (stereo unspecified)
inactive: outcome [6] | Potency [20] | Potency [8] | Potency [3] | Potency [4] | Potency [19] | outcome [9] | outcome [5] | outcome [10] | Potency [11] | outcome [12] | outcome [14] | Potency [15] | activation [16] -5.19% | outcome [17]
-3.98%: viability change [17]

CN[C@@H](C)[C@H](O)c1ccccc1
inactive: outcome [10] | activation [16] 3.19%
active: Potency [4] 3.55 µM

O=C(Cc1ccc(Cl)c(Cl)c1)N1CCCCC1CN1CCCC1 (stereo unspecified)
inactive: outcome [6] | outcome [7] | Potency [8] | Potency [3] | Potency [4] | Potency [19] | outcome [9] | outcome [5] | outcome [10] | Potency [11] | outcome [12] | Potency [13] | outcome [14] | Potency [15] | activation [16] 1.12% | outcome [17]
7.56%: viability change [17]

CC(C)NC(C)Cc1ccc(I)cc1 (stereo unspecified)
inactive: outcome [6] | outcome [7] | Potency [8] | Potency [3] | Potency [4] | Potency [19] | outcome [9] | outcome [10] | Potency [11] | outcome [12] | Potency [13] | Potency [1] | outcome [14] | Potency [15] | activation [16] 2.38% | outcome [17]
2.82%: viability change [17]

CN1C2CCC1CC(OC(=O)c1cc(Cl)cc(Cl)c1)C2 (stereo unspecified)
1.01%: viability change [17]
inactive: outcome [6] | Potency [2] | Potency [8] | Potency [3] | Potency [4] | Potency [19] | outcome [9] | outcome [5] | outcome [10] | outcome [12] | Potency [13] | outcome [14] | Potency [15] | activation [16] 3.5% | outcome [17]

C[C@]12CCC(=O)C(O)=C1CC[C@@H]1[C@H]3CCC(=O)[C@@]3(C)CC[C@@H]12
inactive: Potency [1]

CC[C@@H](C(N)=O)N1CCCC1=O
0%: viability change [17]
inactive: outcome [6] | outcome [7] | Potency [8] | Potency [3] | Potency [4] | Potency [19] | outcome [9] | Potency [11] | outcome [12] | Potency [13] | outcome [14] | Potency [15] | outcome [17]
